In PubChem BioAssay (NCATS):
Inconclusive results are not listed. Calls of active or inactive are those of the source. Unless noted, no rule for the calls is given here.

Columns and labels:
[1] = qHTS profiling of the MIPE4 collection as inhibitors of Plasmodium falciparum (3D7) proliferation (AID 743344);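 also: scaled between DMSO vehicle wells and 0.29 µM artemisinin as full inhibition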; conditions: P. falciparum 3D7 in erythrocytes, SYBR Green DNA fluorescence, 72 h; at 28.5 µM unless noted
In short: (§1)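 Erythrocytes infected with P. falciparum (0.3% parasitemia, 2.5% hematocrit) incubated with compounds 72 h at 37 C, 5% CO2. Lysis with saponin/Triton buffer containing SYBR Green I, overnight at room temperature in the dark; DNA fluorescence (485/535 nm) normalised to 0.29 uM artemisinin and DMSO.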

[2] = qHTS profiling of the MIPE4 collection as inhibitors of Plasmodium falciparum (DD2) proliferation (AID 743345); conditions: P. falciparum Dd2 in erythrocytes, SYBR Green DNA, 72 h; at 28.5 µM unless noted
In short: as §1

[3] = qHTS profiling of the MIPE4 collection as inhibitors of Plasmodium falciparum (DD2) proliferation (Rep 2) (AID 743346); conditions: P. falciparum Dd2 in erythrocytes, SYBR Green DNA, 72 h; at 28.5 µM unless noted
In short: as §1

[4] = qHTS profiling of the MIPE4 collection as inhibitors of Plasmodium falciparum (HB3) proliferation (AID 743347);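 also: plate controls were DMSO vehicle wells for no effect and artemisinin wells for full effect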; conditions: P. falciparum HB3 in erythrocytes, SYBR Green DNA, 72 h; at 28.5 µM unless noted
In short: as §1

[5] = High-throughput drug toxicity screening in the BPDCN cell line Gen2.2 (AID 1224824); conditions: Gen2.2 BPDCN cells; at 45.8 µM (top of the series) unless noted;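 also: cells exposed to compounds for 48 h before reading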
In short: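 CellTiter-Glo luminescence after 48 h compound exposure of Gen2.2 cells; percent activity set with DMSO as 100% and bortezomib (9.2 uM final) as 0%. Cells seeded at 500 per well, RPMI + 10% FBS, 37 °C.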

[6] = High-throughput drug toxicity screening in the BPDCN cell line Cal-1 (AID 1224825); conditions: Cal-1 BPDCN cell viability, qHTS; at 45.8 µM (top of the series) unless noted
In short: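 500 Cal-1 cells/well, RPMI + glutamine + 10% FBS (phenol red-free); cpd added by pin tool; 48 h, 37C, 5% CO2; CTG 15 min RT, lumi read. Normalised: DMSO 100%, bortezomib 9.2 uM 0%.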

[7] = qHTS assay for measurement of the activity of small molecule inhibitors on Zika virus induced Caspase-3 activity in human astrocytoma cells (AID 1224859; active = well fitted inhibition curve with a large enough effect;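 also: plate controls were ZIKV-infected untreated cells for no effect and uninfected cells for full effect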)
In short: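 Human SNB-19 astrocytoma cells in RPMI 1640 with 10% FBS receive compound one hour ahead of Zika virus at 2 FFU/cell. After 6 h infection, caspase-3/7 activity is detected by Caspase-Glo luminescence.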

[8] = qHTS Screen of the MIPE 4.0 Collection Against Ewings Sarcoma (RDES) (AID 1259252; active = well fitted inhibition curve with a large enough effect; also: nearly all actives have a fitted effect of over 35% in size; also: potency is read from the fitted curve at half-maximal effect;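 as to viability (percent of control): 100% = DMSO-treated cells and 0% = medium-only wells without cells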)
In short: (§2)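 Cells plated in serum-containing RPMI (5% FBS) and treated with compound dilutions for 48 h. Readout luminescent viability; normalization relied on vehicle (no inhibition) and media-only columns (full inhibition).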

[9] = qHTS Screen of the MIPE 4.0 Collection Against Ewings Sarcoma (TC71) (AID 1259253; active = well fitted inhibition curve with a large enough effect; also: nearly all actives have a fitted effect of over 40% in size; also: potency is read from the fitted curve at half-maximal effect;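 as to viability (% of DMSO): 100% = DMSO-treated cells and 0% = medium-only wells without cells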)
In short: as §2

[10] = qHTS Screen of the MIPE 4.0 Collection Against Ewings Sarcoma (EW8) (AID 1259255; active = well fitted inhibition curve with a large enough effect; also: nearly all actives have a fitted effect of over 35% in size; also: potency is read from the fitted curve at half-maximal effect;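 as to viability: 100% = DMSO-treated cells and 0% = medium-only wells without cells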)
In short: as §2

[11] = qHTS assay for measurement of the activity of small molecule inhibitors on Zika virus induced Caspase-3 activity in human iPSC derived neural progenitor cells (hNPCs) (AID 1224857; active = well fitted inhibition curve with a large enough effect; also: % of control where 0% means no effect; nearly all actives have a fitted effect of over 65% in size)
In short: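 Pretreat hNPCs with compound 1 h; infect ZIKV 2 FFU/cell; 6 h 37 C, 5% CO2; Caspase-Glo 3/7, 30 min RT; luminescence; normalize to no-virus and virus-only wells.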

| SMILES | parasite growth, % of DMSO control [1] | parasite growth remaining, % of DMSO control (lower = more inhibition) [2] | parasite growth, % of control (lower = inhibition) [3] | growth, % of control [4] | cell viability, % of control (lower = more cytotoxic) [5] | viability (% of control) [6] | Potency [7] | Potency [8] | Potency [9] | Potency [10] | activity change, negative = inhibition [7] | viability (percent of control) [8] | viability (% of DMSO) [9] | viability [10] | Potency [11] |
| --- | --- | --- | --- | --- | --- | --- | --- | --- | --- | --- | --- | --- | --- | --- | --- |
| C=Cc1c(C)c2cc3nc(cc4[nH]c(cc5nc(cc1[nH]2)C(C)=C5CCC(=O)O)c(CCC(=O)OC)c4C)[C@@]1(C)C3=CC=C(C(=O)OC)[C@H]1C(=O)OC | 3.3% | 5.89% | 6.94% | 4.7% | 5.48% | 3.29% | inactive | 41.8 nM (active) | 83.3 nM (active) | – | – | – | – | – | – |
| O=C(NC1CC1)c1cccc(-c2ccc3c(NC(=O)C4CC4)n[nH]c3c2)c1 | 35.1% | 96.7% | 59.5% | 63.3% | 224% | 17.8% | inactive | 1320 nM (active) | 1320 nM (active) | 3720 nM (active) | – | – | – | – | – |
| CNC(=O)Nc1ccc(-c2nc(N3CC4CCC(C3)O4)c3cnn(C4CCC5(CC4)OCCO5)c3n2)cc1 | 5.91% | – | 8.34% | 3.02% | 17.6% | 8.62% | inactive | 46.9 nM (active) | 13.2 nM (active) | – | – | – | – | – | – |
| Oc1ccc(-c2ccc(-c3cc(Nc4cccc(CNC5CC5)c4)n[nH]3)cc2)c(O)c1 | 9.07% | 13.4% | 20% | 3.25% | 2.13% | 3.58% | inactive | 1480 nM (active) | 1870 nM (active) | 1870 nM (active) | – | – | – | – | – |
| CC(C)(C)[C@H](NC(=O)c1ccc(N)c(Cl)c1)C(=O)N1CCC[C@@H]1C(=O)N[C@H](C#N)CC(=O)O | 160% [at 3.19 µM] | 110% [at 3.19 µM] | 108% [at 3.19 µM] | 588% [at 3.19 µM] | 14.9% [at 3.51 µM] | 25% [at 3.51 µM] | – | – | – | – | 53% [at 4.53 µM] (inactive) | 112% [at 3.51 µM] (inactive) | 134% [at 3.51 µM] (inactive) | 116% [at 3.51 µM] (inactive) | – |
| Cc1cn([C@@H]2O[C@H](CO)[C@@H](O)[C@H]2F)c(=O)[nH]c1=O | 100% | 94.7% | 78.6% | 323% | 189% | 72.5% | inactive | inactive | inactive | inactive | – | – | – | – | – |
| CC(C)N(CC[C@H](c1ccccc1)c1cc(CO)ccc1O)C(C)C | – | – | – | 103% | 145% | 101% | inactive | inactive | inactive | inactive | – | – | – | – | – |
| CCCCCCCCCCCCc1ccc(S(=O)(=O)Nc2nncs2)cc1 | 79.3% | 92.3% | 80.6% | 117% | 86% | 105% | inactive | inactive | inactive | inactive | – | – | – | – | – |
| COc1ccc(S(=O)(=O)Nc2cccnc2Nc2ccc(O)cc2)cc1 | 64.8% | – | – | 51.4% | 4.34% | 8.72% | inactive | 83.3 nM (active) | 148 nM (active) | – | – | – | – | – | inactive |
| Cc1onc(-c2ccccc2)c1C(=O)N[C@@H]1C(=O)N2[C@@H](C(=O)O)C(C)(C)S[C@@H]12 | 92.7% | – | – | – | 73.2% | 120% | inactive | inactive | inactive | inactive | – | – | – | – | – |
| CCCCC(=O)O[C@]1(C(=O)CO)[C@@H](C)C[C@H]2[C@@H]3CCC4=CC(=O)C=C[C@]4(C)[C@@]3(F)[C@@H](O)C[C@@]21C | 13.5% | 78.8% | – | 22.8% | 44% | 51.8% | inactive | inactive | inactive | inactive | – | – | – | – | – |
| NC(=O)Nc1sc(-c2ccc(F)cc2)cc1C(N)=O | 6.58% | – | 9.96% | 3.76% | 3.62% | 3.13% | inactive | 1050 nM (active) | 1660 nM (active) | 3720 nM (active) | – | – | – | – | – |
| COc1ccc(CCC(=O)c2c(O)cc(O[C@@H]3O[C@H](CO)[C@@H](O)[C@H](O)[C@@H]3O[C@@H]3O[C@@H](C)[C@H](O)[C@@H](O)[C@@H]3O)cc2O)cc1O | 6.07% | – | 41.2% | 6.55% | 77% | 106% | inactive | 9350 nM (active) | 9350 nM (active) | 10500 nM (active) | – | – | – | – | – |
| Cn1cc(-c2cnn3c(N)c(Br)c([C@H]4CCCNC4)nc23)cn1 | 7.85% | 10.3% | 8.07% | 3.69% | 8.78% | 14.4% | inactive | 332 nM (active) | 118 nM (active) | – | – | – | – | – | – |
| O=C1NC(=O)C(=Cc2ccc3nccc(-c4ccncc4)c3c2)S1 | 6.28% | 7.95% | 7.98% | 3.52% | 3.73% | 4.43% | inactive | 187 nM (active) | 166 nM (active) | 132 nM (active) | – | – | – | – | – |
